Screens: PubChem, National Center for Advancing Translational Sciences (NCATS)
ELG1 DNA repair: blocks ELG1-dependent DNA repair in HEK293T cells | HEK293T ELG1-luciferase reporter, luminescence, 16 h; DNA damage induced by 5-fluorouridine | Potency, µM (top dose mostly 46.1 µM), most hits filed as inhibitors | 2.3% of 330,000 active | AID 504467; note: nearly all actives have a fitted effect of over 55% in size
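HEK293T cells expressing luciferase-tagged ELG1 (2,000/well) received 5-Fluorouridine plus compound or DMSO for 16 hr at 37 °C. Luciferase was read by ONE-Glo luminescence after 30 min at room temperature.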
Rab9 promoter act: activators of Rab9 promoter; Huh7 Rab9 promoter-luciferase reporter, luminescence, 24 h; Potency, µM (top dose mostly 9.22 µM), hits mostly activators; 2.8% of 320,000 active; AID 485297; note: nearly all actives have a fitted effect of over 60% in size
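Luminescence from Amplite-detected luciferase (10 minutes, ambient) reports Rab9 promoter activation. Before that, stable Rab9-luciferase Huh7 cells (1500/well, reduced-serum OP-MEM I plus 10% FBS) were exposed to compound for 24 hours at 37C.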
ELG1 genotox: genotoxicity induction in ELG1-luciferase HEK293T cells; 1.3% of 330,000 active; HEK293T ELG1-luciferase reporter, luminescence, 16 h; AID 504466; Potency, µM (highest dose often 46 µM), usual class: activators; note: nearly all actives have a fitted effect of over 60% in size
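HEK293T cells expressing luciferase-tagged ELG1 were treated with compound or DMSO for 16 hr at 37°C. Luciferase activity was then read after 30 min with ONE-Glo at room temperature; rising signal flags genetic stress.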
SMN2 splice enh: increases expression of the SMN2 splice variant; Potency, µM (highest dose often 46.1 µM), hits mostly activators; 2.8% of 210,000 active; HEK293 SMN2-luciferase splicing reporter, luminescence, 30-36 h; note: nearly all actives have a fitted effect of over 55% in size
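qHTS luciferase splicing reporter: luminescence rises when SMN2 exon 7 is included in transfected HEK293 cells. Compound exposure lasted 30-36 h at 37C, with 4.5 mM final sodium butyrate as control, followed by a ONE-Glo read.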
NPC1 promoter act: activators of NPC1 promoter. Huh7 NPC1 promoter luciferase reporter, 24 h. Potency, µM (top dose mostly 9.22 µM), most hits filed as activators. 2.4% of 320,000 active. AID 485313; note: nearly all actives have a fitted effect of over 60% in size
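Luminescence from an NPC1 promoter-driven luciferase reporter in stably transfected Huh7 cells was measured after 24 h compound treatment at 37 °C, followed by 10 min ambient incubation with luciferase detection reagent.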
FLuc counter: inhibits or activates purified firefly luciferase, miR-21 counter-screen | Potency, µM (series often up to 57.5 µM), hits mostly inhibitors | 6.9% of 360,000 active | AID 588342 | P08659 | purified FLuc, Km substrates, luminescence inhibition; note: nearly all actives have a fitted effect of over 55% in size
Target sequence (P08659 whole entry, looked up): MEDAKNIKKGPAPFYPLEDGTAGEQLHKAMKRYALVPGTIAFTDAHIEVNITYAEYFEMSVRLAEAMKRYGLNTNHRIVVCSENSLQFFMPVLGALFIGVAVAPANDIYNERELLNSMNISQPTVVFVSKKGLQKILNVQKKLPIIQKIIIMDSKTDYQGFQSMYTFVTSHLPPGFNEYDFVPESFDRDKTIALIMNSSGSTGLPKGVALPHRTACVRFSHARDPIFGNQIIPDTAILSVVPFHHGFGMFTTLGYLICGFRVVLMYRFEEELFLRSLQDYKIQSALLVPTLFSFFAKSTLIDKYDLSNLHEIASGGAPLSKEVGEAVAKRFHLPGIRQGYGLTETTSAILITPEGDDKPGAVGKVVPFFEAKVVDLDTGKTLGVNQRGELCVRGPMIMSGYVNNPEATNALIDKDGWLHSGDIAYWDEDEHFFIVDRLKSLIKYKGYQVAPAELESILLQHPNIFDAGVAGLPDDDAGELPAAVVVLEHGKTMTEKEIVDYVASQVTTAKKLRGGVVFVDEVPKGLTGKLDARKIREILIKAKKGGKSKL
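Purified P. pyralis luciferase (10nM final) with 10uM D-luciferin and 10uM ATP (Km levels) in 50mM Tris acetate pH 7.5, 10mM Mg acetate, 0.01% Tween-20, 0.05% BSA; qHTS 6-point titration, ~60 µM downward; luminescence read.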
Hits are given with their value; i = inactive; ? = inconclusive; nt = no result given; [ ] = remark or other dose. Compounds with a hit are over-represented: about 9.2% of the library has one in this group of screens. Calls come from the whole dose curve; as a rule, active = well fitted curve in the direction sought with a large enough effect; inconclusive = small, poorly fitted or top-dose-only effect, or another doubt; inactive = no such curve, though single readings can be large; an effect the other way counts as inactive or inconclusive.

SMILES	ELG1 DNA repair	Rab9 promoter act	ELG1 genotox	SMN2 splice enh	NPC1 promoter act	FLuc counter
CCCCCC(/C=N/Nc1ccc(S(=O)(=O)N2CCOCC2)cc1[N+](=O)[O-])=C\c1ccccc1	i	i	i	i	i	i
Cc1cc2c(cc1C)NC(CC(=O)Nc1cccc(C)c1C)C(=O)N2 (stereo unspecified)	nt	nt	nt	i	nt	i
Cc1cc(Cl)ccc1NC(=O)c1ccc2c(c1)OCO2	?	3.5µM	?	nt	2.2µM	12µM
O=C(CCS(=O)(=O)c1cccs1)NC1CCCCCC1	?	3.5µM	?	i	2.8µM	17µM
Cc1ccc(S(=O)(=O)Nc2nc3ccccc3s2)cc1	i	i	i	i	i	i
Cc1cc(C)nc(-n2nc(C)c3c2N(Cc2ccccc2F)C(=O)CC3c2ccc(Cl)cc2)n1 (stereo unspecified)	nt	nt	nt	nt	nt	i
CCn1c(C)nc2cc(C(=O)N/N=C/c3cccc(O)c3O)ccc21	?	i	?	nt	i	8.49µM
Cc1ccc(NC(=O)c2sc3nc(CCl)[nH]c(=O)c3c2C)c(C)c1	?	?	?	?	i	9.5µM
O=C(CSc1nc(O)c(C/C=C/c2ccccc2)c(=O)[nH]1)Nc1cccc(F)c1	nt	nt	nt	i	nt	11µM
COc1cccc(NC(=O)Cn2nc(-c3ccncc3)ccc2=O)c1	nt	nt	nt	nt	nt	i
CC(Sc1nccn1C)C(=O)Nc1ccccc1 (stereo unspecified)	i	i	i	nt	i	i
CCCc1nc2c(ccc3ccccc32)cc1CC	i	i	i	nt	i	i
O=C(Nc1ccc2nn(-c3ccccc3)nc2c1)c1cccs1	?	3.55µM	?	?	?	i[2.3 µM]
CCN(CC)CCN1C(=O)c2ccccc2NC1c1ccc(N(C)C)cc1 (stereo unspecified)	?	i	i	i	i	23.9µM
Cc1nnsc1-c1onc(C)c1C(=O)O/N=C/c1ccc(Cl)cc1	i	i	i	nt	i	i
COC(=O)c1ccc(NC(=O)Nc2ccc3c(c2)OCO3)cc1	?	?	?	nt	?	6.7µM
Cn1cnc2cc(NC(=O)c3cccs3)ccc21	?	2.82µM	?	nt	?	16.9µM
COc1ccccc1C(=O)Nc1nsc(-c2ccccc2)n1	?	1.6µM	?	nt	?	4.3µM
Cc1cc(=O)n2nc(-c3ccccc3)sc2n1	?	2µM	?	13µM	?	?
CC(C)(C)c1cc2nc(N)nc(N)n2n1	i	i	i	nt	i	i
CCC(=O)Nc1cccc(NC(=S)NC(=O)c2cccc(C)c2)c1	?	1.58µM	?	11.2µM	3.16µM	?
CCSc1nnc(-c2c[nH]c3ccccc23)o1	?	4µM	?	nt	3.2µM	19µM
C=CCN(CC=C)CC(O)CN(c1cc([N+](=O)[O-])ccc1OC)S(=O)(=O)c1ccccc1 (stereo unspecified)	i	i	i	i[1.84 µM]	i	i
COc1ccc(Nc2nc3ccccc3c(=O)s2)c(OC)c1	i	i	i	i	i	i
COc1ccc(NC(=O)c2cc(-c3cc(C)cc(C)c3O)n[nH]2)cc1Cl	21µM	i	i	i	i	?
SMILES	ELG1 DNA repair	Rab9 promoter act	ELG1 genotox	SMN2 splice enh	NPC1 promoter act	FLuc counter
Cc1cc(NC(=O)/C=C/c2ccccc2Cl)no1	?	2.82µM	i	?	2.82µM	?
CC(C)c1cc(C(=O)NC2CCCCC2)no1	?	?	?	11µM	?	17µM
COc1ccc(OC)c(NC(=O)c2cc3sccc3n2C)c1	i	i	i	i	i	12µM
CC(C)c1ccc(O)c(NC(=O)c2ncn[nH]2)c1	i	i	i	i	i	?
COc1ccc(C(=O)NOCc2ccccc2)cc1	?	?	?	nt	?	1.9µM
CCn1cc(Br)c(C(=O)Nc2cccc(Cl)c2)n1	?	2µM	?	11.2µM	3.98µM	?
Cc1ccc(OCC(=O)Nc2ccc(OCc3cc(=O)n4ccsc4n3)cc2)cc1	nt	nt	nt	i	nt	i
O=S(=O)(Nc1nccs1)c1ccc(Cl)cc1	i	i	i	i	i	i
O=C(Nc1ccc(Cl)c(Cl)c1)c1ccc(Cn2cc(Cl)cn2)cc1	i	i	i	i	i	19µM
CCCCCCCc1ccc(-c2ccc(O)cc2)nc1	?	3.16µM	?	14.1µM	?	19µM
CCCCc1ccc(NC(=O)N2CCNC(=O)C2CC(=O)Nc2ccsc2C(=O)OC)cc1 (stereo unspecified)	23µM	i	i	nt	i	?
CC(C)(C)C1CCc2c(C(=O)N/N=C/c3cccs3)csc2C1 (stereo unspecified)	?	?	i	14µM	?	5.4µM
Cc1cc(-c2csc(N)n2)c(C)n1C	i	i	i	i	i	i
CC(C)CN1C(=O)c2ccc(C(=O)Nc3ccncc3)cc2C1=O	?	i	i	i	i	i
CCN1CCN(S(=O)(=O)c2ccc(Cl)c(C(=O)NCc3ccco3)c2)CC1	i	i	i	nt	i	i
COc1ccc(C(=O)N2CCC3(CCN(Cc4cc(C(F)(F)F)cc(C(F)(F)F)c4)CC3)CC2)cc1	nt	nt	nt	i	nt	nt
C=CCn1c(/N=C/c2ccc(OC)cc2)nc2ccccc21	i	i	i	nt	i	0.426µM
CC(=O)c1cccc(NC(=O)c2nc3ccccc3n(C)c2=O)c1	nt	nt	nt	i	nt	3.79µM
CN(CC(=O)Nc1ccccc1C(F)(F)F)C(=O)CCc1nc2ccccc2c(=O)[nH]1	i	i	i	nt	i	i
O=C(Nc1ccccn1)c1nc(-c2ccccc2)n(-c2ccccc2)n1	?	i	i	i	i	i
Cc1nc2ccccc2nc(C)c1=NOCc1ccc(C#N)cc1	i	i	i	i	i	i
COC(=O)c1ccc(/C=C/C(=O)OCC(=O)NCc2cccs2)cc1	?	nt	i	nt	nt	nt
CCCN1CCN(C(=O)c2ccccc2-c2nc3ccccc3s2)CC1	i	i	i	i	i	i
CCC(C(=O)Nc1ccc2c(c1)OCCO2)n1nnc2ccccc2c1=O (stereo unspecified)	?	?	?	nt	3.16µM	13.5µM
CCOC(=O)c1cccc(NC(=O)C2CCN(S(=O)(=O)c3c(C)noc3/C=C/c3ccc(C)cc3)CC2)c1	nt	nt	nt	nt	nt	i
SMILES	ELG1 DNA repair	Rab9 promoter act	ELG1 genotox	SMN2 splice enh	NPC1 promoter act	FLuc counter
O=C(COC(=O)c1ccccc1O)Nc1ccc2ccccc2c1	?	nt	i	nt	nt	nt
Cc1cccc(CC(=O)NC2CC(=O)N(c3ccccc3)C2)c1 (stereo unspecified)	nt	nt	nt	nt	nt	i
N#Cc1c(SCc2c(Cl)cccc2Cl)nc(N)[nH]c1=S	i	i	i	nt	i	i
Cc1oc(/N=C/c2ccc(Cl)cc2)c(C#N)c1C	i	i	i	i	i	11µM
COc1ccc(N=c2cc(-c3ccc(OC)cc3)oc3ccccc23)cc1	23µM	i	i	i	i	i
N#Cc1ccsc1NC(=O)c1ccc(Cl)c([N+](=O)[O-])c1	?	i	i	nt	i	6µM
O=C(NCCCc1ccccc1)c1cnc2n(c1=O)CCS2	?	?	i	17.8µM	?	?
